Inconclusive results are not listed. Activity calls are given as the source filed them.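 The calls were made as follows, unless noted: active = normalized viability below 100% at a tested concentration; inactive = the rest.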
Assays:
[1] = growth inhibition of DIPG glioma cells, dose response, cell-based, SU-DIPG-XVII, MIPE5.0, CellTiter-Glo, qHTS (AID 1347060; cut-off not given, nearly all actives have AC50 up to about 26 µM); details: SU-DIPG-XVII viability, CellTiter-Glo ATP luminescence
[2] = growth inhibition of DIPG glioma cells, dose response, cell-based, SU-DIPG-XIII, MIPE5.0, CellTiter-Glo, qHTS (AID 1347064; cut-off not given, nearly all actives have AC50 up to about 23 µM); details: SU-DIPG-XIII viability, CellTiter-Glo ATP luminescence
[3] = viability loss in pontine glioma line – cell-based, SU-DIPG-XXV, MIPE5.0, CellTiter-Glo, qHTS, dose response (AID 1347065; cut-off not given, nearly all actives have AC50 up to about 26 µM;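 also: cells exposed to compound for 48 hours before ATP readout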); details: CellTiter-Glo ATP luminescence
[4] = SU-DIPG-VI glioma cell viability, MIPE4.0 library, CellTiter-Glo luminescence, qHTS (AID 1347066; cut-off not given, nearly all actives have AC50 up to about 30 µM;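 also: cells exposed to compound for 48 hours before readout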); details: CellTiter-Glo ATP luminescence
[5] = JHH-DIPG-1 glioma cell viability, MIPE5.0 library, CellTiter-Glo luminescence, qHTS (AID 1347067; cut-off not given, nearly all actives have AC50 up to about 26 µM;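 also: cells exposed to compound for 48 hours before readout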); details: JHH-DIPG-1 glioma viability, CellTiter-Glo ATP luminescence
[6] = SU-DIPG-XXV glioma cell viability, MIPE5.0 library, qHTS (AID 1347068; cut-off not given, nearly all actives have IC50 up to about 30 µM)
[7] = sensitizers of A549 cells to miR-34 induction, primary screen, imaging, A549 dox-inducible miR-34, nuclei and caspase counts (AID 1347080;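 active = compounds whose cell count with miR-34 switched on is under 0.7 times the count with it off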); details: A549 miR-34 inducible, Hoechst nuclei count, 48 h
[8] = survival rescue of mitochondrial mutant cells in low glucose, primary screen, MELAS cybrids, Rieske KO mouse fibroblasts, CellTiter-Glo (AID 1508586;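 active = mean z-score across replicates of 1.96 or higher in either the MELAS or the Rieske mutant cell line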;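 also: z relative to plate mean and SD of compound and empty wells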)
[9] = ovarian cancer cell viability with rucaparib, profiling panel, oncology-focused library, rucaparib conditional (AID 1508598); details: patient-derived ovarian cancer cells, CellTiter-Glo viability, 144 h, stronger effect = lower value

Cc1ccc2c(=O)c3cccc(CC(=O)O)c3oc2c1C
0.338: z-score ([8]; Rieske KO mouse fibroblast survival, CellTiter-Glo 72 h)
6780: cell count ([7]; measured here: total cells with miR-34 induction, stronger effect = lower value)
7150: cell count ([7]; measured here: total cells without miR-34 induction)
active: viability ([9]; at 0.000305 µM, OCI-C5x cells, with rucaparib 10 µM, 100% = cells with rucaparib alone) 94.7% | viability ([9]; at 0.000305 µM, OCI-P5x cells, with rucaparib 20 µM, 100% = cells with rucaparib alone) 97% | viability ([9]; at 0.000305 µM, OCI-P5x cells, without rucaparib) 97.7% | viability ([9]; at 0.313 µM, OCI-P5x cells, with rucaparib 20 µM, 100% = cells with rucaparib alone) 68.4% | viability ([9]; at 0.313 µM, OCI-P5x cells, without rucaparib) 19.4%
1.03: fold change ([7]; measured here: relative caspase fold change +Dox/-Dox)
inactive: outcome [1] | outcome [2] | outcome [3] | outcome [4] | outcome [5] | outcome [6] | fold change ([7]; stronger effect = lower value, cell number ratio, induced over uninduced) 0.947 | z-score ([8]; MELAS cybrid survival, CellTiter-Glo 48 h, stronger effect = higher value) -0.329 | viability ([9]; at 0.000305 µM, OCI-C5x cells, without rucaparib) 116% | viability ([9]; at 0.00122 µM, OCI-C5x cells, with rucaparib 10 µM, 100% = cells with rucaparib alone) 105% | viability ([9]; at 0.00122 µM, OCI-C5x cells, without rucaparib) 110% | viability ([9]; at 0.00122 µM, OCI-P5x cells, with rucaparib 20 µM, 100% = cells with rucaparib alone) 102% | viability ([9]; at 0.00122 µM, OCI-P5x cells, without rucaparib) 101% | viability ([9]; at 0.00488 µM, OCI-C5x cells, with rucaparib 10 µM, 100% = cells with rucaparib alone) 108% | viability ([9]; at 0.00488 µM, OCI-C5x cells, without rucaparib) 116% | viability ([9]; at 0.00488 µM, OCI-P5x cells, with rucaparib 20 µM, 100% = cells with rucaparib alone) 105% | viability ([9]; at 0.00488 µM, OCI-P5x cells, without rucaparib) 103% | viability ([9]; at 0.0195 µM, OCI-C5x cells, with rucaparib 10 µM, 100% = cells with rucaparib alone) 113% | viability ([9]; at 0.0195 µM, OCI-C5x cells, without rucaparib) 116% | viability ([9]; at 0.0195 µM, OCI-P5x cells, with rucaparib 20 µM, 100% = cells with rucaparib alone) 107% | viability ([9]; at 0.0195 µM, OCI-P5x cells, without rucaparib) 111% | viability ([9]; at 0.0781 µM, OCI-C5x cells, with rucaparib 10 µM, 100% = cells with rucaparib alone) 115% | viability ([9]; at 0.0781 µM, OCI-C5x cells, without rucaparib) 114% | viability ([9]; at 0.0781 µM, OCI-P5x cells, with rucaparib 20 µM, 100% = cells with rucaparib alone) 110% | viability ([9]; at 0.0781 µM, OCI-P5x cells, without rucaparib) 113% | viability ([9]; at 0.313 µM, OCI-C5x cells, with rucaparib 10 µM, 100% = cells with rucaparib alone) 116% | viability ([9]; at 0.313 µM, OCI-C5x cells, without rucaparib) 115% | viability ([9]; at 1.25 µM, OCI-C5x cells, with rucaparib 10 µM, 100% = cells with rucaparib alone) 118% | viability ([9]; at 1.25 µM, OCI-C5x cells, without rucaparib) 127% | viability ([9]; at 1.25 µM, OCI-P5x cells, with rucaparib 20 µM, 100% = cells with rucaparib alone) 104% | viability ([9]; at 1.25 µM, OCI-P5x cells, without rucaparib) 112% | viability ([9]; at 5 µM, OCI-C5x cells, with rucaparib 10 µM, 100% = cells with rucaparib alone) 103% | viability ([9]; at 5 µM, OCI-C5x cells, without rucaparib) 123% | viability ([9]; at 5 µM, OCI-P5x cells, with rucaparib 20 µM, 100% = cells with rucaparib alone) 104% | viability ([9]; at 5 µM, OCI-P5x cells, without rucaparib) 122%

O=C(C[C@@H]1C/C=C\CCC(=O)O[C@H](c2ccccc2)CNC1=O)NCc1ccc(Cl)cc1
inactive: outcome [1] | outcome [2] | outcome [3] | outcome [4] | outcome [5] | outcome [6]

— PubChem BioAssay
